Bioassay records from PubChem.
Pf growth 96h: P. falciparum growth inhibition at 96 hours; P. falciparum luciferase reporter growth, 96 h; Potency, µM (series often up to 28.7 µM), hits mostly inhibitors; actives 6.9% (n = 320,000)
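Erythrocytes infected with luciferase-expressing P. falciparum were dispensed at 2% hematocrit and 0.05% parasitemia (final), then incubated with compounds 96 hours at 37 C in 5% CO2. Luminescence after detection reagent addition reported growth.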
Pf growth 48h: inhibits P. falciparum growth in the first generation, 48 h. P. falciparum luciferase growth in erythrocytes, 48 h. Potency, µM (titrated, usually from 28.7 µM), most hits filed as inhibitors. actives 5.9% (n = 310,000). AID 504832
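Growth was read as firefly luciferase luminescence after a 48 h, 37 C, 5% CO2 exposure of compounds to reporter-bearing P. falciparum cultures (0.1% parasitemia, 2% hematocrit final) in Albumax-supplemented RPMI 1640.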
CHX counter: counter-screen for Shiga toxin inhibitors: cycloheximide protein synthesis inhibition | AID 2314 | max response, % | cell reporter, cycloheximide protein synthesis inhibition counterscreen | actives 12% (n = 300,000); in the data active means max response mostly above about 13%, no sharp cut-off; inactive means mostly below about 14%; further: read at 38.3 µM for the half of the compounds with a filed dose
Shiga inhibitor: inhibitors of Shiga toxin in Vero cells. inhibition, % at 38.7 µM. actives 9.2% (n = 290,000). AID 2315. Vero cells, Shiga toxin protein synthesis inhibition reporter; in the data active means inhibition mostly above about 28%, no sharp cut-off; inactive means mostly below about 43%
A number is an active result; – = inactive; ? = inconclusive; · = not tested or not shown. Sampled rows, rich in hits. Any-hit rate of the full collection: about 21%. Unless noted, the call rests on the fitted dose curve; in most records, active means well fitted inhibition curve with a large enough effect; inconclusive means small, poorly fitted or top-dose-only effect, or another doubt; inactive means no such curve, though single readings can be large or run the other way.

SMILES | Pf growth 96h | Pf growth 48h | CHX counter | Shiga inhibitor
NC(=O)C1CC(=O)N(c2ccc(OCc3c(Cl)cccc3Cl)cc2)C1 (stereo not given) | – | ? | – | –
COCCn1c(SCC(=O)Nc2ccc(Cl)c(S(=O)(=O)N(C)C)c2)nc2ccccc21 | · | 12µM | – | –
COc1ccc(/C=C/CN2CCC(n3nccc3NC(=O)C3CCCC3)CC2)cc1 | – | ? | – | –
COc1cccc(C2=CC(c3ccc(OC)c(OC)c3)NC(=S)N2)c1 (stereo not given) | ? | 10µM | – | –
COc1ccc(OCc2cc(C(=O)NCc3cccc(C)n3)no2)c(Cl)c1 | – | – | 60.7 | 137.9
CCCCNC(=O)C1=C(N)C(C(=O)Nc2ccc(C)c(S(=O)(=O)N3CCCCC3)c2)SC1=Nc1ccc(C)cc1C (stereo not given) | 10.4µM | · | – | –
Cc1ccc(NC(=O)COc2ccccc2)c(NC(=O)c2ccco2)c1 | – | – | – | –
COc1cc(/C=N/NC(=O)c2ccc(F)cc2)ccc1OC(=O)c1ccco1 | – | – | 21 | –
CC(=O)Nc1ccc(NC(=O)CSC2=NCCS2)cc1 | – | – | – | –
CC(C)(C)NC(=O)C1N(c2cccnc2)C(=O)C2C(C(=O)Nc3ccccc3)C3(C)C=CC21O3 (stereo not given) | ? | – | – | –
O=C(NCCSCc1ccccc1)c1ccc(C2SCC(=O)N2Cc2ccccc2)cc1 (stereo not given) | 7.4µM | · | – | –
COc1ccc(N2CCN(C(=O)CCNC(=O)Cn3ccc4ccccc4c3=O)CC2)cc1 | – | – | – | –
COc1ccccc1C#Cc1ccc2c(=O)c3ccccc3n(C)c2c1 | ? | ? | – | –
CC(NC(=S)Nc1ccc(Cl)cc1Cl)C(c1cccs1)N1CCCC1 (stereo not given) | 12µM | ? | – | –
O=C(CSc1nnc(-c2ccc(F)cc2)o1)N1CCCCC1 | – | – | 26.8 | 67.4
Cc1cccc(NC(=S)NC2CCCCC2)n1 | – | 5.2µM | – | –
O=C(NN=C1C2CC3CC(C2)CC1C3)c1cc(Cl)ccc1O | – | – | – | –
CC(C)(C)c1ccc(C(=O)NC(=S)Nc2ccc(N3CCOCC3)cc2)cc1 | 12µM | ? | – | –
COc1ccccc1-n1cnc2cc(C(=O)N3CCOCC3)ccc21 | 9.28µM | – | 25.2 | 40.7
CS(=O)(=O)N(Cc1ccco1)CC(O)Cn1c2ccccc2c2ccccc21 (stereo not given) | · | 9.3µM | – | –
S=C(NCc1ccc2c(c1)OCO2)Nc1ccc(-c2nc3ccccc3[nH]2)cc1 | 5.2µM | 12µM | 32 | 62
Cc1nc(-c2ccc(Cl)cc2)sc1C1(C)CC(c2ccc(OC(F)(F)F)cc2)=NO1 (stereo not given) | – | – | – | –
Cc1ccc(S(=O)(=O)N2CCCNCC2)cc1 | – | ? | – | –
CC1CCCC(C)N1CCCNC(=O)Cn1c(=O)c2cccn2c2cccnc21 (stereo not given) | – | – | – | –
Cc1ncoc1C(=O)N1CCCC(C(=O)c2cccc(OC(C)C)c2)C1 (stereo not given) | – | – | – | –
SMILES | Pf growth 96h | Pf growth 48h | CHX counter | Shiga inhibitor
CCn1c(=O)c2c(nc(SCC(=O)NC3CCCC3)n2C)n(C)c1=O | ? | – | – | –
O=C(O)CSc1nnc(-c2ccccc2)o1 | – | – | – | –
Cc1cc2nc(-c3ccc(SCc4ccccn4)nc3)[nH]c2cc1C | – | ? | 34 | 98
COc1ccc(N2CSC3=C(C#N)C(c4cc(OC)c(OC)cc4OC)CC(=O)N3C2)c(OC)c1 (stereo not given) | – | · | – | –
O=C(c1ccccc1)C1NC1c1ccccc1 (stereo not given) | – | – | 61 | 47
COc1c(N2CCN[C@H](C)C2)c(F)cc2c(=O)c(C(=O)O)cn(C3CC3)c12 | ? | ? | – | –
CCOC(=O)c1ccc(NC(=O)COc2ccc(CNC3CCCCC3)cc2OC)cc1 | – | 4.7µM | – | –
Cc1nc(SCc2ccc(OCCC(C)C)cc2)n[nH]1 | – | – | 49 | 154
COc1ccc(N2CCN(C(=O)COc3ccc(S(=O)(=O)N4CCOCC4)cc3C)CC2)cc1 | ? | – | – | –
CCCCOc1ccc(C(=O)NCC(=O)NC2CCCCC2)cc1 | – | – | · | ·
Cc1ccc(N=c2oc3cc(O)ccc3cc2C(N)=O)cc1 | – | – | 56 | 81
O=C(Nc1cccc(-c2nc3ncccc3o2)c1)c1sc2cc(Cl)ccc2c1Cl | – | – | – | 44
O=S(=O)(NCc1csc(-c2cccnc2)n1)c1ccc(F)cc1 | – | – | – | –
CCCOc1ccc(-c2nnn(CC(=O)c3ccc4c(c3)OCCO4)n2)cc1 | 7.4µM | ? | – | –
O=C(Cn1cnc2ccccc21)NCCCN1CCOCC1 | · | – | 24 | 25
Cn1c2ccccc2c2cc(C(=O)N3CCOCC3)sc21 | – | – | 21 | –
Nc1cccc2c1C(=O)N(CCOc1ccccc1F)C2=O | – | – | 19 | 46
CCc1ccc2c(c1)C1(NN=C(c3cccc4ccccc34)S1)C(=O)N2 (stereo not given) | – | 2.9µM | – | 48
O=C(COC(=O)c1ccco1)NCc1ccc(F)cc1 | – | – | – | –
C/C(=N\NC(=O)c1cc(C)oc1C)c1ccc(N2CCOCC2)cc1 | – | – | 37 | 54
O=C(CN(C(=O)CNC(=O)c1ccco1)c1ccccc1F)NC1CCCCC1 | – | – | – | –
N#CCc1nn(-c2ccc(Cl)cc2)c(N)c1C#N | 13.1µM | – | – | –
O=C(CN1CCN(C(=O)c2ccccc2)CC1)Nc1ncc(Br)cc1Br | – | – | – | –
CC(=O)Nc1c(C(=O)NCc2ccccc2)nnn1Cc1ccccc1 | – | – | – | –
CCN1CCc2c(sc(N)c2C#N)C1 | · | ? | – | –
SMILES | Pf growth 96h | Pf growth 48h | CHX counter | Shiga inhibitor
CCN(c1ccc(OC)cc1)S(=O)(=O)c1nnc(NC(=O)c2ccco2)s1 | – | ? | – | –
CCOC(=O)c1ccc(NC(=S)NNC(=O)c2cc(-c3cccnc3)nc3ccccc23)cc1 | – | 4.15µM | – | –
O=C(COC(=O)c1ccncc1)c1ccc(Cl)c(Cl)c1 | – | – | – | –
Cc1cc(C)c([C@@H]2C[C@H]3CN(C4CCCC4)C(=O)[C@]34CCCN24)c(-n2cccn2)c1 | ? | ? | – | –
CC(c1ccon1)N(C)Cc1cn[nH]c1-c1ccc(-c2ccccc2)cc1 (stereo not given) | – | – | – | 73.0
O=C(NCC(c1ccco1)N1CCOCC1)C1CCCCC1 (stereo not given) | – | – | · | ·
CN(C)C(=O)c1ccc(-c2nnc(NCc3ccccc3)c3ccccc23)cc1 | 2.9µM | 13µM | – | –
CC(=O)Nc1ccc(NC(=O)c2ccc(C3SCC(=O)N3CCc3ccccc3)cc2)cc1 (stereo not given) | 12µM | – | – | –
O=c1[nH]c(C2CCN(S(=O)(=O)/C=C/c3ccccc3)CC2)nc2c1nnn2Cc1ccccc1 | – | 4.7µM | – | –
CCC(CO)Nc1ncnc2c1cnn2-c1ccc(OC)cc1 (stereo not given) | – | · | 37 | 53
O=C(Cc1ccsc1)Nc1ccc2c(c1)OCO2 | – | – | · | ·
CN(C)CCNc1oc(COc2ccc(Cl)cc2Cl)nc1C#N | ? | – | – | –
Cc1ccc(F)cc1NC(=O)C1C2CCC(O2)C1C(=O)O (stereo not given) | – | ? | – | –
O=C(CN1C(=O)C2CC=CCC2C1=O)Nc1ccc(OC(F)(F)F)cc1 (stereo not given) | – | – | · | ·
